Results reported in PubChem BioAssay (NCI).
This is part of a sample that, as a whole, favours compounds with a hit. Of some 79,000 tested, about 15% had one in any assay. A number with no mark means an inactive call. Active and inactive are the calls of the source. Rule as the data show it: active = growth inhibition above about 70%; inactive = the rest.

Assays:
[1] = NCI Yeast Anticancer Drug Screen. Data for the rad50 strain (AID 155);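 also: 0% = growth of vehicle-only cultures of the same strain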; details: S. cerevisiae rad50 strain growth inhibition; at 50.0 µM; active compounds read high
Method in brief: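 Compounds were tested on a yeast strain with an engineered DNA damage repair alteration; the reported value is growth inhibition normalised to vehicle treatment.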

[2] = NCI Yeast Anticancer Drug Screen. Data for the mec2-1 strain (AID 157); details: S. cerevisiae mec2-1 strain, at 50.0 µM, active compounds read high
Method in brief: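 Compounds were applied to mec2-1 yeast cells. Their growth was then compared with that of vehicle-treated cultures to give growth inhibition.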

[3] = NCI Yeast Anticancer Drug Screen. Data for the sgs1 mgt1 strain (AID 161);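 also: 0% = growth of cultures given vehicle only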; details: S. cerevisiae sgs1 mgt1 strain, at 50.0 µM, active compounds read high
Method in brief: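 Percent growth inhibition was derived by comparing compound-exposed mutant yeast with vehicle-exposed cultures. The strain carries alterations in DNA damage repair.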

[4] = NCI Yeast Anticancer Drug Screen. Data for the cln2 rad14 strain (AID 165);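 also: 0% = growth equal to vehicle treated cultures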; details: S. cerevisiae cln2 rad14 strain, at 50.0 µM, active compounds read high
Method in brief: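 Strain: cln2 rad14 yeast, altered in cell cycle control and DNA damage repair. Read-out: growth inhibition vs vehicle.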

[5] = NCI Yeast Anticancer Drug Screen. Data for the bub3 strain (AID 167); details: S. cerevisiae bub3 mutant strain, at 50.0 µM, active compounds read high
Method in brief: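 Growth of a checkpoint-deficient yeast mutant is measured after compound exposure. Values represent inhibition relative to vehicle.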

[6] = NCI Yeast Anticancer Drug Screen. Data for the mlh1 rad18 strain (AID 175); details: S. cerevisiae mlh1 rad18 strain growth inhibition; at 50.0 µM; active compounds read high
Method in brief: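 A repair-deficient yeast strain is exposed to test compound, and growth is scored relative to vehicle-treated controls.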

SMILES | growth inhibition [1] | growth inhibition [2] | growth inhibition [3] | growth inhibition [4] | growth inhibition [5] | growth inhibition [6]
CC(=O)C1=C(C)Cn2c(=O)c3ccccc3c(=O)n2C1 | -4.7% | -18.5% | -10.7% | 10% | -15.7% | -0.05%
Clc1ccc(CNc2nc3ccccc3nc2-c2cccs2)c(Cl)c1 | -0.3% | 16.8% | 11.3% | 5.25% | 12.3% | 18.7%
CC(=O)OC1CCC2(C)C(CCC3C2CCC2(C)C3CCC2C(C)(C)O)C1 (configuration not stated) | -2.2% | 0.3% | -16.4% | -9.15% | -2.45% | 20.6%
Cc1nnc(-c2ccccc2)s1 | 15.1% | 12.3% | -3.2% | 12.1% | -10.6% | -7.45%
CNC(C)C#N (configuration not stated) | -17.7% | -11.6% | -11.9% | -19.6% | 0.75% | -11.6%
O=c1cc(-c2ccccc2)oc2c(N=Nc3ccccc3)ccc(O)c12 | 33.8% | -14.8% | 22.9% | 25.4% | 22.4% | -11.5%
CCOC(OCC)C(C)(C)OC=O | -9.2% | -20.8% | -7.7% | 24.2% | 10.6% | 6.6%
COC(=O)C1(O)CC(=O)CCC1c1ccc(OC)cc1 (configuration not stated) | 9.75% | -1.35% | -14.8% | -10.3% | -38% | -17.1%
Clc1ccccc1C(Nc1ncccn1)Nc1ncccn1 | 11.1% | 15% | -8.05% | -0.25% | 41% | 13.1%
N#C/C(C(=N)c1ccccc1)=C1\SS/C(=C(\C#N)C(=N)c2ccccc2)S1 | 7.2% | 2.35% | 7.6% | 23.7% | 3.7% | -4.45%
Brc1c(-c2ccccc2)oc2nc3ccccc3nc12 | 17.2% | 0.2% | 0.2% | 7.45% | 12.6% | 3.8%
O=c1oc(-c2ccccc2)nc2c1CCCS2 | -1.2% | -0.95% | -5.65% | 1.85% | -8.25% | -3.05%
CN1CC2=C(C1)C(N(C(=O)c1ccc(-c3ccccc3)cc1)C(=O)c1ccc(-c3ccccc3)cc1)=NCN2 | 11.4% | 3.25% | 16.1% | 10.6% | 0.6% | 21.6%
CCOC(=O)C(CC(Nc1ccccc1)(c1ccccc1)c1ccccc1)c1ccccc1 (configuration not stated) | 21.9% | -8.3% | 4.65% | -35.5% | -3.45% | -0.65%
CC(CO)NCc1ccccc1 (configuration not stated) | -18.2% | -14.9% | -1.95% | 3.95% | -29.6% | 3.95%
Cc1nc2c(=O)n3c4c(cccc4c2o1)CCC3 | 14.4% | 10.4% | 21.6% | 14.5% | 14.5% | -48.4%
CC(C)=CCC/C(C)=C/CC/C(C)=C/C1CCC(=O)C1(C)C (configuration not stated) | 5% | -38.4% | -43.2% | -16.6% | -33.3% | -8.35%
CC(=O)OCC1OC(n2cnc3c(N)ncnc32)CC1OC(C)=O (configuration not stated) | -1.7% | -1.75% | -1.25% | -47.5% | 15.5% | -18.6%
CN1CCC(C[CH2][Sn]([c]2ccccc2)([c]2ccccc2)[c]2ccccc2)CC1 | 51.1% | 99.3% (active) | 50.7% | 63% | 49% | 57.5%
OCc1ccc(CO)o1 | 17.8% | 15.7% | -16.4% | -1.55% | 24.1% | 5.4%
O=c1[nH]c2cccnc2[nH]c1=O | -8% | -44% | -32.8% | 4% | -32.5% | -2.05%

SMILES | growth inhibition [1] | growth inhibition [2] | growth inhibition [3] | growth inhibition [4] | growth inhibition [5] | growth inhibition [6]
FC(F)(F)C1(F)C(F)(F)C(F)(F)C(F)(F)C(F)(F)C1(F)F | 16.3% | -39.1% | -4.95% | -96.2% | -24.1% | 27.9%
CCN(CC)c1ccc(NCC(O)c2cc(Cl)ccc2OC)cc1 (configuration not stated) | -11.8% | -5.75% | 15.6% | 22.8% | -6.3% | -1.65%
C(=N\OCc1ccccc1)/c1ncccc1C1OCCO1 | -10.6% | -23.1% | -0.5% | 20.2% | -5.8% | -8.75%
O=C(Nc1ccccn1)OCCCl | -1.6% | 0.6% | 4.35% | 10.1% | -28.2% | 7.1%
O=C(O)c1cccc(O)c1C(=O)O | 29.2% | -3.4% | 21.9% | 21.2% | 0.75% | 33.9%
Cc1cc(C)n(-c2nc(C)c(CCO)c(=O)[nH]2)n1 | -6.45% | -14.6% | -6.4% | 15.7% | -41.4% | -9.1%
CSc1nc2cc(C)c(C)cc2[nH]1 | -5.1% | -3.1% | 27.8% | -25.5% | 15.1% | -6.85%
O=C(O)CCc1c(-c2ccccc2)c(-c2ccccc2)c2n1CCC2 | 49.5% | 41% | 56.5% | -12.6% | 33.9% | 48.9%
N=C(Oc1ccccc1)c1ccccc1 | -1.95% | -22.3% | -12.6% | -28.7% | -13.1% | 6.45%
C=C(C)C#CCN(CCO)C(C)C | -7.45% | -30.3% | -12.9% | 9.2% | -19.4% | 4.75%
C/C=C(\CC)C(C)(C#N)C(=O)OCC (configuration not stated) | -13.3% | -33.3% | -21.2% | -3.45% | -27.8% | -29.1%
O=S(=O)(N/N=C/c1ccc(/C=N/NS(=O)(=O)c2ccccc2)cc1)c1ccccc1 | -6.9% | -15.8% | -21.3% | 12.6% | -7.95% | 0.15%
COc1ccc(OC)c(NC(=O)CCCC(=O)C(C#N)c2ccccc2C)c1 (configuration not stated) | 13.1% | -4.9% | -3.15% | 11.2% | 0.2% | 2.05%
CC(NC(=O)C(N)CC(=O)O)C(=O)OC12CC3CC(CC(C3)C1)C2 (configuration not stated) | -55.5% | -62.4% | -22.6% | -0.95% | 12.7% | -10.8%
COc1ccc(-c2cc(C)n(C3OC(CO)C(O)C(O)C3O)c(=S)c2C#N)cc1 (configuration not stated) | 23.9% | 8.15% | -9.05% | -19.1% | -0.6% | 13.7%
O=C(CCCCC(=O)NC1c2ccccc2Oc2ccccc21)NC1c2ccccc2Oc2ccccc21 | 35.2% | 12.1% | 31% | 32% | 9.25% | 31.4%
NNC(=O)C(=O)N/N=C(/CC1(O)C(=O)Nc2ccccc21)c1ccc(Cl)cc1Cl (configuration not stated) | -0.9% | 4% | -15.9% | -53.4% | 0.75% | -1.95%
CCON=C1C(C)(C)C(C)(C)C(C)(C)C1(C)C | -13.4% | 0.2% | -24.6% | 37.4% | -16.1% | -2.05%
CCCCC(CN(C)C)C(=O)/C=C/c1ccccc1 (configuration not stated) | 23.2% | 2.9% | 32.9% | -0.7% | 17.4% | 27.8%
O=S(=O)(c1ccc(Cl)cc1)N1CCN(S(=O)(=O)c2ccc(Cl)cc2)C1 | 2.05% | 8.1% | -14.3% | -21.6% | -0.05% | 15.6%
CCCCC1(C=O)NC(=O)N(C)C1=O (configuration not stated) | 5% | 2.35% | -10.8% | 5.6% | 7.2% | -9.35%
